Experimental data reported in PubChem BioAssay (NCATS).
Results filed as inconclusive are left out. Entries that show only a call come without a potency. Activity calls are given as the source filed them. Calls follow the shape of the dose curve; as a rule, active = well fitted inhibition curve with a large enough effect; inconclusive = small, poorly fitted or top-dose-only effect; inactive = flat fitted curve, though single readings scatter.

Assays:
Assay in all cases: qHTS profiling for inhibitors of Plasmodium falciparum proliferation (AID 504749); also: nearly all actives have a fitted effect of over 60% in size
Details in all cases: P. falciparum in erythrocytes, SYBR Green DNA, 72 h; series mostly up to 28.7 µM
AA1029 = tested on: AA1029
Procedure, shortened: (§1)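 Infected RBCs, 0.3% parasitemia/2.5% Hct final; cpd 72 h, 37 C, 5% CO2; lysis buffer with saponin/triton/SYBR Green I, o/n RT dark; FI 485/535; norm. to artemisinin (0.29 uM) and DMSO.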

ATS189 = tested on: ATS189
Procedure, shortened: as §1

ATS95 = tested on: ATS95
Procedure, shortened: as §1

C2A = tested on: C2A
Procedure, shortened: as §1

CP185 = tested on: CP185
Procedure, shortened: as §1

CP191 = tested on: CP191
Procedure, shortened: as §1

CP192 = tested on: CP192
Procedure, shortened: as §1

CP194 = tested on: CP194
Procedure, shortened: as §1

CP201 = tested on: CP201
Procedure, shortened: as §1

CP211 = tested on: CP211
Procedure, shortened: as §1

CP215 = tested on: CP215
Procedure, shortened: as §1

CP217 = tested on: CP217
Procedure, shortened: as §1

CP237 = tested on: CP237
Procedure, shortened: as §1

CP238 = tested on: CP238
Procedure, shortened: as §1

CP247 = tested on: CP247
Procedure, shortened: as §1

CP250 = tested on: CP250
Procedure, shortened: as §1

CP252 = tested on: CP252
Procedure, shortened: as §1

CP256 = tested on: CP256
Procedure, shortened: as §1

CP203 = tested on: CP203
Procedure, shortened: as §1

AS120 = tested on: AS120
Procedure, shortened: as §1
Potency is read from the fitted curve at half-maximal effect.

Row | Compound | Potency (AA1029) | Potency (ATS189) | Potency (ATS95) | Potency (C2A) | Potency (CP185) | Potency (CP191) | Potency (CP192) | Potency (CP194) | Potency (CP201) | Potency (CP211) | Potency (CP215) | Potency (CP217) | Potency (CP237) | Potency (CP238) | Potency (CP247) | Potency (CP250) | Potency (CP252) | Potency (CP256) | Potency (CP203) | Potency (AS120)
1 | Cc1cccc(C)c1NC(=O)NC1=CCCN1C | inactive | inactive | inactive | inactive | inactive | inactive | inactive | inactive | inactive | inactive | inactive | inactive | inactive | inactive | inactive | inactive | inactive | inactive |  | 
2 | CNC(=O)[C@H](Cc1c[nH]c2ccccc12)NC(=O)[C@@H](CC(=O)NO)CC(C)C | inactive | inactive |  |  |  |  |  |  | inactive |  |  |  |  |  |  |  | inactive |  |  | 
3 | Cn1c(=O)c2c(ncn2CCOC(=O)C(C)(C)Oc2ccc(Cl)cc2)n(C)c1=O |  |  |  |  |  |  | inactive | inactive | inactive | inactive | inactive |  | inactive |  |  | inactive |  |  | inactive | 
4 | CN(C)CCC=C1c2ccccc2C(C)(C)c2ccccc21 |  | inactive |  |  |  |  | inactive |  |  |  |  |  |  | inactive | inactive |  |  |  |  | 
5 | C[C@@](Cc1ccc(O)c(O)c1)(NN)C(=O)O |  | inactive | inactive | inactive | inactive | inactive | inactive | inactive | inactive | inactive | inactive | inactive |  | inactive | inactive | inactive | inactive | inactive | inactive | 
6 | O=C(Nc1ccc(O)cc1)c1ccccc1O | inactive | inactive | inactive | inactive | inactive | inactive | inactive | inactive | inactive | inactive | inactive |  | inactive | inactive |  | inactive | inactive |  |  | 
7 | OCc1ccccc1 | inactive |  |  | inactive | inactive |  | inactive | inactive | inactive | inactive |  |  |  | inactive |  | 10 µM (active) | inactive | 12.6 µM (active) |  | 
8 | N#Cc1ccc2c(c1)N(CCCN1CCC(O)CC1)c1ccccc1S2 | 11.2 µM (active) |  |  | inactive |  |  | inactive |  |  |  |  | inactive |  |  |  |  | inactive |  |  | 
9 | COc1ccc2nc(NC(=O)Nc3ccccc3)sc2c1 | inactive | inactive | inactive | inactive | inactive | inactive | inactive | inactive | inactive |  |  | inactive | inactive | inactive |  | inactive | inactive | inactive |  | 
10 | CC(C)CCCCCCc1ccc(O)cc1 | inactive |  |  | inactive | inactive | inactive | inactive | inactive | inactive | inactive | inactive | inactive | inactive | inactive |  | inactive | inactive | inactive | inactive | 
11 | NC(N)=NCC1COc2ccccc2O1 (stereo unspecified) |  | inactive | inactive |  | inactive |  | inactive |  | inactive |  |  | inactive | inactive | inactive |  | inactive | inactive |  | inactive | inactive
12 | CCOC(=O)Cc1ccc(-c2ccccc2)cc1 |  | inactive | inactive | inactive | inactive |  |  | inactive | inactive | inactive | inactive | inactive | inactive | inactive | inactive | inactive |  |  |  | inactive
13 | O=C(c1cc2ccccc2o1)N1CCN(Cc2ccccc2)CC1 |  |  |  | inactive |  |  | inactive |  |  |  |  |  |  | inactive |  |  |  | 10 µM (active) |  | 8.91 µM (active)
14 | CN1CCc2c(c3ccccc3n2Cc2ccccc2)C1 |  | inactive |  | inactive | inactive | inactive | inactive |  | inactive |  |  | inactive | 5.01 µM (active) | inactive | inactive | inactive | inactive | inactive |  | inactive
15 | CN1CCCC(CN2c3ccccc3Sc3ccccc32)C1 (stereo unspecified) | 10 µM (active) |  |  |  |  |  | inactive |  | inactive |  |  | 10 µM (active) |  |  |  |  |  |  |  | 12.6 µM (active)
16 | CCOc1cc(-c2nccc3cc(OC)c(OC)cc23)cc(OCC)c1OCC |  |  |  | inactive |  | 11.2 µM (active) |  |  |  |  |  |  |  | inactive |  |  |  |  |  | 
17 | C=CC[N+]1([C@H]2C[C@H]3[C@@H]4CC[C@H]5C[C@H](O)[C@@H](N6CCOCC6)C[C@]5(C)[C@H]4CC[C@]3(C)[C@H]2OC(C)=O)CCCC1 | 11.2 µM (active) |  |  |  |  |  |  |  |  |  |  |  |  |  |  |  |  | 11.2 µM (active) |  | 
18 | CC(=O)Nc1c(I)c(C(=O)O)c(I)c(N(C)C(C)=O)c1I | inactive | inactive | inactive | inactive | inactive | inactive | inactive | inactive | inactive | inactive | inactive | inactive | inactive | inactive | inactive | inactive | inactive | inactive | inactive | 
19 | N[C@@H](Cc1cc(I)c(Oc2ccc(O)c(I)c2)c(I)c1)C(=O)O |  |  |  | inactive | inactive |  | inactive |  | inactive | inactive |  |  |  | inactive |  |  |  | inactive |  | 
20 | CC(C)=CCC/C(C)=C/C=C/C(C)=C/C=C/C(C)=C/C=C/C=C(C)/C=C/C=C(C)/C=C/C=C(\C)CCC=C(C)C | inactive | inactive | inactive | inactive | inactive |  | inactive | inactive | inactive | inactive | inactive | inactive |  | inactive | inactive | inactive | inactive | inactive | inactive | 
